Measurements from PubChem BioAssay AID1347084 (National Center for Advancing Translational Sciences (NCATS), 2019).
Records with an inconclusive call do not appear. Active and inactive are the calls of the source. The call rests on the fitted dose curve.

Assay: qHTS for Inhibitors of the Functional Ribonucleoprotein Complex (vRNP) of Lymphocytic Choriomeningitis Arenaviruses (LCMV): LCMV Confirmatory Screen - GLuc reporter signal
Details: LCMV minigenome vRNP, Gaussia luciferase reporter; series mostly up to 53.9 µM

Structure (SMILES)	Potency	activity change, negative = inhibition
Cc1ccc2c(c1)C1CN(C)CCC1N2 (stereo not given)	inactive	
CCCCC[C@H](O)/C=C/C=C/C/C=C\CCCC(=O)O		4.12% [at 0.666 µM] (inactive)
Cc1cc2c(C(C)C)c(O)c(O)c(C=O)c2c(O)c1-c1c(C)cc2c(C(C)C)c(O)c(O)c(C=O)c2c1O	6.11 µM (active)	
Cc1cc(N)c2ccccc2[n+]1CCCCCCCCCC[n+]1c(C)cc(N)c2ccccc21	1.09 µM (active)	
COc1cccc(-c2ccc(NC(=O)C3=C(C(=O)O)CCC3)c(F)c2)c1	3.85 µM (active)	
Nc1ccc([N+](=O)[O-])cc1O	62.7 µM (active)	
Cn1cc(-c2ccncc2)c(-c2ccc(OCc3ccc4ccccc4n3)cc2)n1	24.3 µM (active)	
CC(=O)OCC(=O)[C@@]12N=C(C)O[C@H]1C[C@H]1[C@@H]3CCC4=CC(=O)C=C[C@]4(C)[C@@H]3[C@@H](O)C[C@@]12C	inactive	
CC12C(=O)OC(=O)C1(C)C1CCC2O1 (stereo not given)	9.68 µM (active)	
N#CC(=C(\N)Sc1ccccc1N)/C(C#N)=C(/N)Sc1ccccc1N	27.3 µM (active)	
CCOC(=O)OCC/C(SC(=O)OCC)=C(\C)N(C=O)Cc1cnc(C)nc1N	inactive	
O=C1c2ccccc2-n2c1nc1ccccc1c2=O	1.22 µM (active)	
CN1CCN(C2=Nc3cc(Cl)ccc3Nc3ccccc32)CC1	30.6 µM (active)	
CNCCCC1c2ccccc2C=Cc2ccccc21	30.6 µM (active)	
S=C(NCc1ccc2c(c1)OCO2)N1CCN(c2ncnc3c2oc2ccccc23)CC1	2.22 µM (active)	
